Activity calls are given as the source filed them. A call without a number means that no potency is given here. Calls follow the shape of the full dose curve.
target: Thyrotropin-releasing hormone receptor (Homo sapiens) (UniProt P34981); assay: qHTS assay to identify small molecule agonists of the thyrotropin-releasing hormone receptor (TRHR) signaling pathway (AID 1346891); settings: TRHR-HEK293 calcium fluorescence, agonist mode; series mostly up to 57.6 µM;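 also: HEK293 cells expressing TRHR with calcium dye readout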
Sequence (P34981 whole entry, looked up): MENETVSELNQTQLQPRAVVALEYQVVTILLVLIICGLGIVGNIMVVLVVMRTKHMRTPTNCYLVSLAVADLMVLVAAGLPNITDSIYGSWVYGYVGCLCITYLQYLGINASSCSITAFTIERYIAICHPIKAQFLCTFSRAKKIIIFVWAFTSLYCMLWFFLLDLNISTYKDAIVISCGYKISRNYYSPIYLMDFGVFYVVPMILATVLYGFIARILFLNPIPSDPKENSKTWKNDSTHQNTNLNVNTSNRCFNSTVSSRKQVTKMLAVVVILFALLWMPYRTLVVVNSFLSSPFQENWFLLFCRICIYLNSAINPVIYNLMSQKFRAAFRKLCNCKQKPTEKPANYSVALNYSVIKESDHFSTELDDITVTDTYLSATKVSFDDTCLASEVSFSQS
Text: National Center for Advancing Translational Sciences [NCATS] NIH Chemical Genomics Center [NCGC] U.S. Environmental Protection Agency [EPA] National Institutes of Environmental Health Sciences [NIEHS] National Toxicology Program [NTP] Assay overview: Thyrotropin-releasing hormone (TRH) receptor (TRHR) is a G-protein-coupled receptor which binds the tripeptide thyrotropin releasing hormone. TRHR is found in the brain and, when bound by TRH, acts (through phospholipase C) to increase intracellular inositol trisphosphate. It plays a crucial role in the anterior pituitary where it controls the synthesis and secretion of thyroid stimulating hormone and prolactin. The TRHR-Hek293 assay is a cell-based assay, and it has the potential to screen G protein-coupled receptors. A compound/drug can either activate (agonist) or suppress (antagonist) GPCRs that can be monitored by levels of intracellular calcium. Using this assay, the Tox21 10K compound library was screened to identify potential TRHR agonists.
Assay Protocol Summary: The TRHR-Hek293 cells were dispensed at 1500cells/4uL/well in 1536-well black-clear bottom plates using a Multidrop dispenser. After the assay plates were incubated at a 37 C/5% CO2 incubator for 18 hours, 4 uL of Dye-Loading Solution was added to each well. The plates were incubated at 37 C for 2 hours. For agonist mode, 23 nL of compounds dissolved in DMSO, positive controls or DMSO only was transferred to the assay plate by a pin tool. The fluorescence intensity in the plates was measured using FDSS 7000EX kinetic plate reader for 3 min at 1 sec intervals. Each test compound was measured at 15 concentrations and in triplicates.

| SMILES | Potency |
| --- | --- |
| Oc1ccc(OCc2ccccc2)cc1 | inactive |
| C=C(C)C(=O)OCCC[Si](OC)(OC)OC | inactive |
| CCCCOCCO | inactive |
| O=C(c1cc(O)c(O)c(O)c1)c1ccc(O)c(O)c1O | inactive |
| NCc1cccc(CN)c1 | inactive |
| CNC[C@H](O)[C@@H](O)[C@H](O)[C@H](O)CO | inactive |
| NCCc1ccc(O)c(O)c1 | inactive |
| C=C(C)C(=O)OCCCCCC | inactive |
| O=[N+]([O-])c1cccc(Cl)c1 | inactive |
| CCc1ccccc1O | inactive |
| S=c1nc[nH]c2nc[nH]c12 | inactive |
| Cc1cc(=O)[nH]c(C(C)C)n1 | inactive |
| C=C(C#N)C(=O)OCC | inactive |
| C=CC(=O)OCCCCCCCC(C)C | inactive |
| Cc1ccc(N)c(S(=O)(=O)O)c1 | inactive |
| O=S(=O)(O)c1cc(S(=O)(=O)O)c2c(N=Nc3ccccc3)c(O)ccc2c1 | inactive |
| CC1Cc2ccccc2N1NC(=O)c1ccc(Cl)c(S(N)(=O)=O)c1 (stereo not given) | inactive |
| CCCCCCCCCCCCOCC1CO1 (stereo not given) | inactive |
| Cc1cc(O)cc(C)c1Cl | inactive |
| Cc1ccc(C)c(C)c1 | inactive |

| SMILES | Potency |
| --- | --- |
| O=C(Cl)c1c(Cl)c(Cl)c(C(=O)Cl)c(Cl)c1Cl | inactive |
| C=C1C2CCC(C2)C1(C)C (stereo not given) | inactive |
| O=C1O[C@H](CO)[C@@H](O)[C@H](O)[C@H]1O | inactive |
| CCCCCCC(C)(C)S | inactive |
| Oc1c(Cl)cc(Cl)c(Cl)c1Cl | inactive |
| CC1=C(/C=C/C(C)=C/C=C/C(C)=C/CO)C(C)(C)CCC1 | inactive |
| OCCOCCOCCOCCO | inactive |
| CCCCCC/C=C/CCCCCCCC(=O)O | inactive |
| CS(=O)(=O)Nc1ccc([N+](=O)[O-])cc1Oc1ccccc1 | inactive |
| O=S(=O)(O)CCS | inactive |
| COCC(C)O (stereo not given) | inactive |
| CCCCC(CC)C(=O)OCCOCCOCCOC(=O)C(CC)CCCC (stereo not given) | inactive |
| CC1(C)CC(N=C=O)CC(C)(CN=C=O)C1 (stereo not given) | inactive |
| CCCCOCCOCCOC(=O)CCCCC(=O)OCCOCCOCCCC | inactive |
| O=Nc1ccc(O)cc1 | inactive |
| O=C1CCCCC1 | inactive |
| CC1COc2ccccc2N1C(=O)C(Cl)Cl (stereo not given) | inactive |
| OCC#CCO | inactive |
| CC(C)(N=C=O)c1cccc(C(C)(C)N=C=O)c1 | inactive |
| CCCCCCCCCC(=O)O | inactive |
